# Source: PubChem
# An excerpt weighted towards active compounds, which were near 11% of everything screened.
# PNC assembly inh: inhibitors of perinucleolar compartment assembly. 3.1% of 140,000 active. PC3M PTB-GFP, PNC prevalence imaging, 16 h; active compounds read low. activity change (PNC), negative = inhibition, % at 10 µM;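 active means readout at or below -70, meaning at least 70% loss of cells showing the perinucleolar compartment, a nuclear body marking cancer cells; inconclusive means readout between -30 and a set limit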;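 further: plate controls were DMSO wells for no effect and camptothecin positive control wells for full effect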
#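 Read-out is percentage of cells bearing a perinucleolar compartment, from automated 20x imaging of fixed, Hoechst-stained PC3M PTB-GFP cells. Cells were seeded 4 h, then exposed 16 h to compound (23 nl of library stock) in duplicate plates.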
# ALDH1A1 block: blocks purified human ALDH1A1 activity | 7.3% of 220,000 active | P00352 | Potency, µM (top dose mostly 75.3 µM), for inactives: at the top dose activity, negative = inhibition, most hits filed as inhibitors | Purified ALDH1A1, NADH fluorescence, propionaldehyde substrate | AID 1030;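 further: potency means the concentration at half of the fitted maximal effect; plate controls were no enzyme wells and a reference inhibitor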
# HPGD inh: blocks human HPGD enzyme activity; Potency, µM, inactives show at the highest dose activity change, negative = inhibition, actives largely listed as inhibitors; 4.3% of 150,000 active; AID 894; purified HPGD, NADH fluorescence kinetic, PGE2 substrate; further: potency means the concentration at half of the fitted maximal effect
# Target sequence (P15428 whole entry, looked up): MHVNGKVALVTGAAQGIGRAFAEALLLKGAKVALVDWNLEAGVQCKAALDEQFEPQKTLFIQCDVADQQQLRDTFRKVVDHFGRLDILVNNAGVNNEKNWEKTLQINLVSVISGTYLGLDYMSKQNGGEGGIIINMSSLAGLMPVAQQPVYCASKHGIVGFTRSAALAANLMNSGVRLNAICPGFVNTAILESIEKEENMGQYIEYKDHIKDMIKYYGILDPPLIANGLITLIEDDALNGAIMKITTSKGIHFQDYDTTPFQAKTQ
#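 NADH formation kinetics: reaction with 30 uM PGE2 and 1 mM NAD+ (final), 20 nM enzyme, Tris-HCl pH 8 with Tween 20, after 15 min compound preincubation at room temperature. Fluorescence change, last versus first of five reads.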
# * hit, by the source's call; ? = inconclusive; . = no result given; ! = not confirmed by another sample; [ ] = remark or other dose. Unless noted, the call rests on the fitted dose curve; in most records, active means well fitted inhibition curve with a large enough effect (not every such curve was filed as active); inconclusive means small, poorly fitted or top-dose-only effect, or another doubt; inactive means no such curve, though single readings can be large or run the other way. Unless noted, on the % scale 0 is the no-effect control and ±100 the full control effect.
SMILES,PNC assembly inh,ALDH1A1 block,HPGD inh
C=C/C(=C/C(=O)C[C@H](C)C[C@@H](C)CC[C@H](O)[C@H](C)C(=O)C[C@@H](O)[C@H](C)[C@@H](C)OC(=O)C[C@@H](O)C1=C(C)C(=O)OC1=O)CC,.,?,2.8µM*
CCn1c(O)c(/C(C)=N/N2CCCCC2c2cccnc2)c(=O)[nH]c1=S (centres undefined),-13,-6%,-2%
C[C@H](Cc1ccc2c(c1)OC(C(=O)O)(C(=O)O)O2)NC[C@H](O)c1cccc(Cl)c1,.,-5%,-20%
C=CCCC#N,.,3.2µM*,-10%
O=C(CNC(=O)c1cccs1)NCC(=O)OCC(=O)c1ccc([N+](=O)[O-])cc1,.,2.2µM*,.
CC(=O)OCC(=O)C1CCC2C3CC=C4CC(O)CC[C@@]4(C)C3CC[C@]12C (some centres undefined),.,?,-12%
O=C1NC(=O)N(CCc2ccc(F)cc2)C(=O)/C1=C/c1ccco1,.,2.5µM*,.
CC(C)[C@]1(O)[C@@H](OC(=O)c2ccc[nH]2)[C@@]2(O)[C@@]3(C)C[C@]4(O)O[C@@]5([C@H](O)[C@@H](C)CC[C@]35O)[C@@]2(O)C41C,.,-3%,-4%
COc1ccc(N2C(=O)NC(=O)/C(=C\c3ccc([N+](=O)[O-])s3)C2=O)cc1,.,40µM*,.
CN=C=S,.,?,-2%
Cc1ccc(N2C(=O)NC(=O)/C(=C\c3ccsc3)C2=O)cc1C,?,-7%,32µM*
CC(C)(C)NCC(O)c1ccccc1Cl (centres undefined),.,-5%,-12%
C=C(C)[C@]12C[C@@H](C)[C@@]34O[C@](Cc5ccccc5)(O[C@@H]1[C@@H]3C=C(COC(=O)Cc1ccc(O)c(OC)c1)C[C@]1(O)C(=O)C(C)=C[C@@H]41)O2,.,1%,-7%
CCOc1ccc(-n2c(O)c(N=Nc3c(C)n(C)n(-c4ccccc4)c3=O)c(=O)[nH]c2=O)cc1,.,16µM*,.
O=S(=O)(O)/C(=C\c1ccccc1)c1ccccc1 (tested in a mixture with another compound),.,-7%[13.5 µM],-1%
O=C(Nc1cccc(F)c1)N1CCC2(CC1)CCN(C(=O)Oc1ccccc1)CC2,.,?,-12%
ClCC[N+]12CC[N+](CCCl)(CC1)C2 (tested in a mixture with another compound),.,?,1%
CCOC(=O)c1c(-n2c(C)cc(C=C3C(=O)NC(=S)NC3=O)c2C)sc2c1CCCC2,?,7.9µM*,3.5µM*
COc1ccc(C(C)=O)cc1CC(C(=O)c1ccc(C)cc1)N(C)C (centres undefined),17,4%,-14%
COc1ccc([N+](=O)[O-])cc1N=Cc1c(O)n(CCc2ccccc2)c(=O)n(C(C)C)c1=O,5,-4%,-5%
Cl/C=C/CCl,.,-3%,-5%
CCC(=NCc1cc(OC)cc(OC)c1)c1c(O)n(C)c(=O)n(C)c1=O,-11,-5%,-20%
CC1C(=O)OC2O[C@]3(C)CC[C@H]4C(C)CCC1[C@]24OO3 (some centres undefined),.,?,-5%
CCCC1(CCC)C(=O)NC(=NCc2ccccc2)NC1=O,6,?,-4%
COC(=O)[C@@H]1C[C@H](OC(C)=O)C(=O)[C@H]2[C@@]1(C)CC[C@H]1C(=O)O[C@H](c3ccoc3)C[C@]21C,.,3%,-6%
SMILES,PNC assembly inh,ALDH1A1 block,HPGD inh
CC(C)C(=O)c1cn(Cc2ccccc2C#N)c2ccccc12,65,7%,-3%
O=C(c1ccc(CS(=O)(=O)c2ccc(Br)cc2)o1)N1CCC2(CC1)OCCO2,?,-3%,-5%
Cc1[nH]nc2c1C1(CCC(c3ccccc3)CC1)C(C#N)=C(N)O2 (centres undefined),2,?,-6%
CCN(CC)C(=O)N[C@@H]1C[C@H]2c3cccc4[nH]cc(c34)C[C@@H]2N(C)C1,.,13%[20.9 µM],-6%
CCN1C[C@@]2(COC)C3[C@@H](OC)C4[C@@H]1[C@@]3(C1C[C@@]3(O)[C@H](OC(=O)c5ccccc5)C1[C@]4(OC(C)=O)[C@@H](O)[C@@H]3OC)[C@@H](OC)C[C@H]2O (some centres undefined),.,-1%,-2%
O=C(C/C=N\OCc1c(Cl)cccc1Cl)Oc1ccc(Cl)cc1Cl,-23,?,-15%
COc1ccc(N2C(=O)/C(=C/C=C/c3ccccc3[N+](=O)[O-])C(=O)NC2=S)cc1,.,8.9µM*,.
O=C1NC(=S)N(Cc2ccco2)C(=O)/C1=C\c1cccs1,.,18µM*,.
COc1cccc(OC)c1C1=NCC(=O)Nc2c1oc1ccc(Br)cc21,-119*,-8%,-20%
Cc1ccc(N2C(=O)NC(=O)/C(=C\c3ccc(N4CCOCC4)cc3)C2=O)cc1,?,11µM*,35µM*
c1ccc2c(c1)CCNC2,.,4%,-6%
Cc1cccc(N2C(=O)NC(=O)/C(=C/c3ccc(-c4ccc(C(=O)O)c(Cl)c4)o3)C2=O)c1,.,4%,.
CCN[C@]1(c2cccs2)CCCCC1=O,.,2%[20.9 µM],-2%
CC(C)N1C(=O)/C(=C/C=C/c2ccco2)C(=O)N(Cc2ccco2)C1=O,?,22µM*,32µM*
CC1C(=O)OC2C(O)C34C5OC(=O)[C@@]3(OC3OC(=O)[C@H](O)[C@]34C(C(C)(C)C)C5O)[C@]12O (some centres undefined),.,6%,-5%
CC(C)=CCC12CN3CCN(CC(C3)C1=O)C2,-88*,2%,-6%
Cc1nn(Cc2ccccc2)c(C)c1C=C1C(=O)NC(=O)NC1=O,-29,-4%,?
O=C(c1ccc(CNS(=O)(=O)c2ccc(Br)cc2)cc1)N1CCC2(CC1)OCCO2,22,2%,-17%
CN(C)c1nc(-c2ccccc2)[n+](C)s1,-5,?,.
O=C1CCCC2C3CC(CN12)C1CCCCN1C3 (centres undefined),.,6%,-6%
O=C(CNC(=O)c1ccccc1)Nc1ccc(Br)cc1C(=O)c1ccccc1,-30,-5%,-14%
O=[N+]([O-])c1ccc2nc(N3CCNCC3)ccc2c1,.,25µM*,-16%
O=C1NO[C@@H]2CN[C@@H](C(=O)O)[C@H]12,.,6%,-10%
CSCC[C@@H](N)P(C)(=O)O,.,5%[13.5 µM],-2%
CCCCCCCCCCCCCCCCOC[C@@H](COP(=O)([O-])OCC[N+](C)(C)C)OC(C)=O,.,5%,-6%
SMILES,PNC assembly inh,ALDH1A1 block,HPGD inh
O=c1[nH]c(=S)[nH]c(O)c1N=Nc1ccc(S(=O)(=O)N2CCc3ccccc32)cc1,.,6.3µM*,.
N#CC(Cl)Cl,.,18µM*,-10%
CCOC(=O)C(O)(c1ccc(NC(=S)NC(=O)c2ccc(Cl)cc2Cl)cc1)C(F)(F)F (centres undefined),-14,8.9µM*,-21%
Nc1nc(=S)c2ncn(C3OC(CO)C(O)C3O)c2[nH]1 (centres undefined),.,7.9µM*,.
Nc1ccc(C2(c3ccc(N)cc3)CCCCC2)cc1,.,14µM*,.
O=c1cccc2n1CC1CC2CN2CCCCC12 (centres undefined),.,5%,-4%
COc1cccc(CN2CCN(C(=O)COc3ccc4ccccc4c3)CC2)c1,12,25µM*,-7%
C=C(CC1(CNP(=O)(c2ccccc2)c2ccccc2)CC1)c1ccccc1,.,-2%,-2%
S=c1[nH]c2ccccc2[nH]1,.,?,-5%
O=C(CCn1c(=O)oc2ccccc21)N1CCN(C(c2ccccc2)c2ccccc2)CC1,?,18µM*,-19%
CCCN(CCC)[C@@H]1CCc2c(F)ccc(O)c2C1,.,-9%,-16%
CC(=O)Nc1ccc(S(=O)(=O)N(C)CCOCc2ccccc2)cc1,-1,?,-7%
O=C1NS(=O)c2cc([N+](=O)[O-])cc([N+](=O)[O-])c21 (centres undefined),.,22µM*,.
COc1ccc(OCC(=O)N2CCN(Cc3ccc4c(c3)OCO4)CC2)cc1,.,1%,.
COc1ccc2c(c1)[nH]c1c(C)nccc12,.,5.6µM*,?
